Reference: PubChem BioAssay (NCATS)
Records with an inconclusive call do not appear. Values without a mark were called inactive. The source made the active and inactive calls. The call rests on the fitted dose curve; in most records, active means well fitted cell-killing curve with a large enough effect; inconclusive means small, poorly fitted or top-dose-only effect; inactive means flat fitted curve, though single readings scatter.

experiment: qHTS of pediatric cancer cell lines to identify multiple opportunities for drug repurposing: Primary screen for DAOY cells (AID 1347090); settings: DAOY medulloblastoma viability, CellTiter-Glo luminescence, 48 h; series mostly up to 46 µM; activity change, negative = cytotoxic: at the top concentration; further: nearly all actives have a fitted effect of over 55% in size
Source text: Drug repurposing or repositioning has been offered as a strategy for drug development in oncology programs. This approach has special potential for childhood cancers and other rare or orphan diseases, where the expected return on new drug development has been a disincentive to pharmaceuticals.
In this project we exploit the poly-pharmacology of drugs to discover new indications via phenotypic screening of a panel of 19 well-characterized cell lines derived from solid tumors seen in children and adolescents. The goal is to identify approved drugs with previously unrecognized anticancer properties that has the potential to reveal new mechanisms and biological processes involved in carcinogenesis or drug resistance. We employed a titration-based paradigm (quantitative high-throughput screening or qHTS), where all compounds were tested at multiple concentrations for their effect on cell viability. Concentration-response curves (CRCs) were derived directly from the primary screen, and both potency and efficacy values were used to identify compounds with robust bioactivity profiles. We screened the NIH Chemical Genomics Center (NCGC) Pharmaceutical Collection (NPC) and Mechanism Interrogation Plate (MIPE) small molecule collections of approved and investigational compounds against these cell lines; and measured metabolically active cells after 48 hours of compound treatment as a proxy for cell viability.
Assay Submitter: Nathalia J. Martinez, National Center for Advancing Translational Sciences, National Institutes of Health, Rockville, MD, USA; email: natalia.martinez@nih.gov
[1] Shen, M et al. Quantitative high-throughput phenotypic screening of pediatric cancer cell lines identifies multiple opportunities for drug repurposing. Oncotarget 2017 Dec 19;9(4):4758-4772. PMID 29435139.
The cells were obtained from University of North Carolina (UNC), Pediatric Preclinical Testing Program (PPT), and Coriell Institute (CI).
qHTS cell viability assay:
Cells were assayed in growth media at a density of 500-1,000 cells/well. Five microliters of cells were dispensed into 1,536-well, white, solid-bottom, TC-treated plates (Greiner Bio One) using a multidrop dispenser and incubated at 37 degrees C, 5% CO2, under a humidified atmosphere for 5 hours. Twenty-three nanoliters of compounds and controls (neutral control DMSO or positive control bortezomib at final concentration of 2.3 µM) were subsequently transferred by Kalypsys pintool. For primary screens, the MIPE collection was tested at 11-point dilutions (final concentrations range from 0.78 nM to 46 µM) and the NPC collection at 8-point dilutions (final concentrations range from 0.59 nM to 46 µM). Compounds tested in follow-up screens were assayed at 11-point dilutions. Cells were incubated for 48 hours, followed by addition of 3 uL of CellTiter-Glo (Promega). After a 15 min incubation at room temperature, samples were analyzed for luminescence intensity using a ViewLux High-throughput CCD imager equipped with clear filters.
Potency means the concentration at half of the fitted maximal effect.

Row | Compound | activity change, negative = cytotoxic | Potency
1 | CC[N+]1(CCOC(=O)C(O)(c2ccccc2)c2ccccc2)CCCCC1 | 14.7% | –
2 | CCCCC(CC)COC(=O)c1ccccc1C(=O)OCC(CC)CCCC (stereo not given) | 5.28% [at 92.7 µM] | –
3 | COC[C@H]1OC(=O)c2coc3c2[C@@]1(C)C1=C(C3=O)[C@@H]2CC[C@H](O)[C@@]2(C)C[C@@H]1OC(C)=O | – | 14.8 µM (active)
4 | CC(C)NCC(O)c1ccc([N+](=O)[O-])cc1 (stereo not given) | 1.24% | –
5 | Cc1ccccc1-n1c(Cn2ncc3c(N)ncnc32)nc2cccc(C)c2c1=O | – | 0.0935 µM (active)
6 | ClC1=C(Cl)[C@]2(Cl)[C@@H]3[C@@H]4C[C@@H]([C@H]5O[C@@H]45)[C@@H]3[C@@]1(Cl)C2(Cl)Cl | – | 38.6 µM (active)
7 | CCN1C[C@]2(OC(=O)c3ccccc3NC(C)=O)CC[C@H](OC)[C@@]34[C@H]5CC6[C@@H](OC)C[C@](O)(C(C[C@@H]23)[C@@H]14)[C@@]5(O)[C@@H]6OC | 2.78% | –
8 | COc1ccc2c(c1)CN(C)CC2c1ccc(Cl)c(Cl)c1 (stereo not given) | -16.1% | –
9 | NC1=NC(=O)N2CC12 (stereo not given) | -25.8% | –
10 | O=S(=O)(F)Cc1ccccc1 | -17.4% | –
11 | CC(C)(C)[C@]1(O)C[C@@H]2OC(=O)C[C@@]23C(=O)O[C@@H]2OC(=O)[C@H](O)C213 (stereo not given in full) | -2.75% | –
12 | c1cc2ccc3cccc4ccc(c1)c2c34 | -6.67% [at 92.7 µM] | –
13 | C1=C2CCCN[C@H]2[C@@H]2C[C@H]1[C@@H]1CCCCN1C2 | 4.97% | –
14 | C=C[C@@H]1CN2CCC1C[C@H]2[C@H](O)c1ccnc2ccccc12 (stereo not given in full) | -18.2% | –
15 | COc1ccc2c(c1)[C@]13CCCCC1C(C2)N(C)CC3 (stereo not given in full) | 6.24% | –
16 | CC[C@@]1(O)C(=O)OCc2c1cc1n(c2=O)Cc2cc3ccccc3nc2-1 | – | 0.0469 µM (active)
17 | C[C@@H]1[C@H](O)[C@@H](C)C=CC=CCCC=CC=CC=CC=C[C@H](O[C@H]2O[C@@H](C)[C@H](O)[C@@H](N)[C@@H]2O)CC2O[C@](O)(C[C@@H](O)[C@H](O)CC[C@@H](O)C[C@@H](O)C[C@@H](O)CC(=O)O[C@H]1C)C[C@H](O)[C@H]2C(=O)O | 3% | –
18 | CC(=O)O[C@@]12CO[C@H]1C[C@H](O)[C@@]1(C)C(=O)[C@H](O)C3=C(C)[C@@H](O)C[C@@](O)([C@@H](OC(=O)c4ccccc4)[C@@H]21)C3(C)C | – | 18.7 µM (active)
19 | CC(Cc1ccc(O)cc1)NCC(O)c1cc(O)cc(O)c1 (stereo not given) | 2.47% | –
20 | C[C@]12CC[C@H](O)CC1=CC[C@H]1[C@H]3CCC(=O)[C@@]3(C)CC[C@@H]12 | – | 23.5 µM (active)

Row | Compound | activity change, negative = cytotoxic | Potency
21 | CC=C(C)C(=O)O[C@H]1C(C)=C2[C@@H]3OC(=O)[C@@](C)(O)[C@@]3(O)[C@@H](OC(=O)CCC)C[C@](C)(OC(C)=O)[C@@H]2[C@@H]1OC(=O)CCCCCCC | – | 0.469 µM (active)
22 | CC(C)(C)NC[C@H](O)c1ccc(O)cc1Cl | 6.43% | –
23 | COC(=O)c1cncn1C(C)c1ccccc1 (stereo not given) | -9.57% | –
24 | OCCCBr | 12.7% [at 92.7 µM] | –
25 | O=C1C(I)=CC(=C(c2cc(I)c(O)c(I)c2)c2ccccc2C(=O)O)C=C1I | -36.8% | –
26 | CC1=C(O)C(=O)C=C2C1=CC=C1[C@@]2(C)CC[C@@]2(C)[C@@H]3C[C@](C)(C(=O)O)CC[C@]3(C)CC[C@]12C | – | 0.935 µM (active)
27 | N#C[C@H](O[C@@H]1O[C@H](CO[C@@H]2O[C@H](CO)[C@H](O)[C@H](O)[C@H]2O)[C@H](O)[C@H](O)[C@H]1O)c1ccccc1 | – | 23.5 µM (active)
28 | O=C(Nc1ccncc1)C(=O)c1cn(Cc2ccc(Cl)cc2)c2ccccc12 | – | 0.0935 µM (active)
29 | CC(C)Oc1cccc(NC(=O)c2ccccc2C(F)(F)F)c1 | -15.2% [at 92.7 µM] | –
30 | CC(=O)OCC1=C(C(=O)O)N2C(=O)[C@@H](N)[C@@H]2SC1 | -23.8% | –
31 | O=[N+]([O-])c1ccc([As](=O)(O)O)cc1 | -0.677% | –
32 | S=C(SSC(=S)N1CCCCC1)N1CCCCC1 | – | 0.0266 µM (active)
33 | CC(O)=C(C#N)C(=O)Nc1cc(Br)ccc1Br | -14.8% | –
34 | COCC1(CO)C(=O)C2CCN1CC2 (stereo not given) | – | 23.5 µM (active)
35 | CC1(N2CCC(n3c([C@@H]4CCCNC4)nc4ccccc43)CC2)CCCCCCC1 | -13.8% | –
36 | CC(C)N(CCNC(=O)CN1CCCC1=O)C(C)C | 3.75% | –
37 | C=C1C[C@H]2[C@H]3CCC(=O)[C@@]3(C)CC[C@@H]2[C@@]2(C)C=CC(=O)C=C12 | -4.73% | –
38 | C[C@@H]1CC[C@@]2(OC1)O[C@H]1C[C@H]3[C@@H]4CC=C5C[C@@H](O[C@@H]6O[C@H](CO)[C@@H](O[C@@H]7O[C@@H](C)[C@H](O)[C@@H](O)[C@@H]7O)[C@H](O)[C@@H]6O[C@@H]6O[C@@H](C)[C@H](O)[C@@H](O)[C@@H]6O)CC[C@]5(C)[C@@H]4CC[C@]3(C)[C@@H]1[C@H]2C | – | 7.43 µM (active)
39 | CCC1(CCC(C)C)C(=O)NC(=O)NC1=O | -0.137% [at 92.7 µM] | –
40 | C[C@@]12OC(=O)[C@]1([C@@H](O)[C@@H]1C=CCCC1)NC(=O)[C@H]2CCCl | – | 0.118 µM (active)
